# Test results published in PubChem BioAssay.
# Activity calls are given as the source filed them.
# How the values were obtained:
# [1] = test system: Wnt5a (protein binding on small-molecule microarray); assay: Wnt5a binders on small-molecule microarray, primary screen, biophysical, 635/667 nm fluorescence (AID 1142); settings: 635 nm fluorescence, higher = more signal;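 further: fluorescence read at 667 nm with signal to noise per printed feature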
# [2] = cell viability in Huh7 cells, primary screen, cytotoxicity control for HCV replication inhibitor project, CellTiter-Glo luminescence, basal, 48 h (AID 1143); settings: Huh7 HCV replicon, higher = more signal, called active from +8 up or from −8 down;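 further: Huh7 hepatoma cells carrying a hepatitis C replication reporter with no stimulus; test concentration not given here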
# [3] = CREB reporter modulators without forskolin, primary screen, cell-based, PC12, CRE-LacZ reporter, unstimulated (AID 1145); settings: no forskolin, luminescence, 4.5 h, higher = more signal, called active from +8 up or from −8 down
# [4] = CREB reporter modulators under forskolin, primary screen, cell-based, PC12, CRE-LacZ reporter, forskolin-stimulated (AID 1146); settings: luminescence, 4.5 h, higher = more signal, called active from +8 up or from −8 down;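 further: PC12 cells with 6xCRE LacZ reporter stimulated by forskolin 10 µM; beta-galactosidase reporter signal reflecting CREB driven transcription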
# [5] = biological target: Streptavidin (Streptomyces avidinii) (UniProt P22629); assay: streptavidin binders on small-molecule microarray, primary screen, artefact control for SMM compound annotation, biophysical, 635/667 nm fluorescence (AID 1147); settings: streptavidin binding, higher = more signal;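 further: signal reflects streptavidin binding to arrayed compounds as a control protein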
# [6] = small-molecule binders of probe aInhba, primary screen, biochemical, small-molecule microarray, 635/667 nm fluorescence (AID 1148); settings: higher = more signal;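 further: score merges 667nm spot fluorescence with signal-to-noise for antibody binding to printed compounds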
# [7] = biological target: Torsin-1A (Homo sapiens) (UniProt O14656); assay: torsin A binders from cell lysate, primary screen, small-molecule microarray, wild-type, 635/667 nm (AID 1149); settings: COS7 hTOR1A-WT lysate, 635 nm fluorescence, higher = more signal
# [8] = biological target: Torsin-1A (Homo sapiens) (UniProt O14656); assay: small-molecule binders of mutant TOR1A in lysate, primary screen, cell lysate, small-molecule microarray, COS7 lysate, 635/667 nm fluorescence (AID 1150); settings: COS7 hTOR1A mutant lysate, 635 nm fluorescence, higher = more signal;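 further: score pools 667 nm emission and signal to noise measuring lysate protein binding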
# [9] = test system: Sonic hedgehog protein (Shh); assay: small-molecule binders of Shh protein, primary screen, biochemical, small-molecule microarray, 635/667 nm fluorescence (AID 1151); settings: small-molecule microarray binding, 635 nm fluorescence; higher = more signal;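 further: Shh protein binding to compounds spotted on small-molecule microarray slides; score combines spot fluorescence intensity with signal-to-noise across triplicate slides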
# Sequence of Torsin-1A (Homo sapiens) (O14656 whole entry, looked up): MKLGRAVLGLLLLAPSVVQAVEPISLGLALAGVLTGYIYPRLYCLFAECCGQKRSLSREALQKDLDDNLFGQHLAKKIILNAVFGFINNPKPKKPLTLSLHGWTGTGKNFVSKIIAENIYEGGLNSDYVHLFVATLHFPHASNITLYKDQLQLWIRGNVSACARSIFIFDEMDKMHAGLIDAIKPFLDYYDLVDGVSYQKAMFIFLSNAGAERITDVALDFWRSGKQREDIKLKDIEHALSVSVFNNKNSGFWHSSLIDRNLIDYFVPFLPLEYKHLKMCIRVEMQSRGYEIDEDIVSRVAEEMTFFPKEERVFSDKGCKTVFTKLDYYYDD
# Sequence of Streptavidin (Streptomyces avidinii) (P22629 whole entry, looked up): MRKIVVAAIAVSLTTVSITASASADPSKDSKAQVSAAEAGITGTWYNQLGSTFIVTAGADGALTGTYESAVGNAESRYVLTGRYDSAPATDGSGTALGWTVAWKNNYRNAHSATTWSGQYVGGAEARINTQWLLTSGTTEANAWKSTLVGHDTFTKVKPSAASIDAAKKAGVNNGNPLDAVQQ
compound,measurement,setting,value
C=CC[C@]1(C(N)=O)N=C(c2ccc(OCCCO)cc2)O[C@H]1c1ccccc1CN=[N+]=[N-],composite z-score,[1],0.151
same,z-score,[2],-4.28 (inactive)
same,z-score,[3],1.54 (inactive)
same,z-score,[4],-1.31 (inactive)
same,composite z-score,[5],1.42
same,composite z-score,[6],-0.0093
same,composite z-score,[7],1.69
same,composite z-score,[8],0.96
same,composite z-score,[9],-0.373
COCCOC(=O)N1C(=O)[C@@]2(c3cc(C#CCNC(N)=O)ccc31)[C@H](c1ccc(OCCO)cc1)N1[C@H](c3ccccc3)[C@H](c3ccccc3)OC(=O)[C@H]1[C@@H]2C(=O)N1CCCCCCC1,composite z-score,[1],0.148
same,z-score,[2],-2.36 (inactive)
same,z-score,[3],-0.0566 (inactive)
same,z-score,[4],-1.91 (inactive)
same,composite z-score,[5],0.34
same,composite z-score,[6],0.325
same,composite z-score,[7],0.0499
same,composite z-score,[8],0.576
same,composite z-score,[9],0.932
C[C@@H]1CC[C@H]2C(=O)N3[C@@H](CC[C@@H](C)[C@@H]3c3cccc(N4CCOCC4)c3)C(=O)N2[C@H]1c1cccc(N2CCOCC2)c1,composite z-score,[1],-0.0915
same,z-score,[2],-0.334 (inactive)
same,z-score,[3],9.59 (active)
same,z-score,[4],-0.84 (inactive)
same,composite z-score,[5],0.766
same,composite z-score,[6],-0.278
same,composite z-score,[7],1.38
same,composite z-score,[8],0.312
same,composite z-score,[9],0.106
CN1C2C=C(c3ccc(CO)cc3)C(C3C(=O)N(C(N)=O)C(=O)C32)C1c1cccs1 (centres undefined),composite z-score,[1],-0.25
same,z-score,[2],-0.975 (inactive)
same,z-score,[3],2.09 (inactive)
same,z-score,[4],-1.5 (inactive)
same,composite z-score,[5],-0.487
same,composite z-score,[6],-0.0791
same,composite z-score,[7],0.0899
same,composite z-score,[8],0.782
same,composite z-score,[9],1.4
CC(C)CNC(=O)[C@@]1(C)c2ccccc2C(=O)N(Cc2ccc(OC(F)(F)F)cc2)[C@H]1c1ccc(CO)cc1,composite z-score,[1],0.12
same,z-score,[2],-1.65 (inactive)
same,z-score,[3],0.0279 (inactive)
same,z-score,[4],-0.569 (inactive)
same,composite z-score,[5],-1.12
same,composite z-score,[6],-0.128
same,composite z-score,[7],-0.0233
same,composite z-score,[8],0.316
same,composite z-score,[9],-0.406
COc1ccc([Si](C)(C)[C@H]2[C@H](CCO)O[C@@]3(C(=O)N(Cc4ccc(N5CCCCC5=O)cc4)c4ccccc43)[C@@H]2C)cc1,composite z-score,[1],-0.0939
same,z-score,[2],-3.56 (inactive)
same,z-score,[3],1.98 (inactive)
same,z-score,[4],-2.57 (inactive)
same,composite z-score,[5],-0.0077
same,composite z-score,[6],-0.128
same,composite z-score,[7],0.446
same,composite z-score,[8],0.62
same,composite z-score,[9],1.58
CC(C)N1CC=CC23O[C@@H]4/C=C\CCCOC(=O)C4[C@H]2C(=O)N(CCCCCO)[C@@H]3C1=O (some centres undefined),composite z-score,[1],-0.22
same,z-score,[2],-0.143 (inactive)
same,z-score,[3],0.0564 (inactive)
same,z-score,[4],0.392 (inactive)
same,composite z-score,[5],-1.52
same,composite z-score,[6],-0.244
same,composite z-score,[7],1.5
same,composite z-score,[8],1.58
same,composite z-score,[9],-0.641
CSCC[C@@H]1NC(=O)CC=C[C@@H](C)COC(=O)[C@H](CCSC)NC(=O)CC=C[C@@H](C)COC1=O,composite z-score,[1],0.119
same,z-score,[2],-3.38 (inactive)
same,z-score,[3],-0.389 (inactive)
same,z-score,[4],-0.837 (inactive)
same,composite z-score,[5],-0.563
same,composite z-score,[6],-0.146
same,composite z-score,[7],0.138
same,composite z-score,[8],0.291
same,composite z-score,[9],0.493
CN(C)CCCC[C@@H]1NC(=O)[C@@H]2C[C@H](C(=O)NCCCCCNC(=O)CS)[C@H](c3ccc(O)cc3)N2C1=O,composite z-score,[1],0.202
same,z-score,[2],0.0694 (inactive)
same,z-score,[3],-0.667 (inactive)
same,z-score,[4],-1 (inactive)
same,composite z-score,[5],0.799
same,composite z-score,[6],0.264
same,composite z-score,[7],1.4
same,composite z-score,[8],0.847
same,composite z-score,[9],2.06
CO[C@H]1COC(=O)[C@H](C)NC(=O)CC=C[C@@H](C)[C@H](NS(=O)(=O)c2ccc(C)cc2)COC(=O)[C@@H](OCc2ccccc2)C=C[C@@H]1C,composite z-score,[1],0.0746
same,z-score,[2],0.0974 (inactive)
same,z-score,[3],1.06 (inactive)
same,z-score,[4],-0.594 (inactive)
same,composite z-score,[5],-0.25
same,composite z-score,[6],-0.261
same,composite z-score,[7],0.196
same,composite z-score,[8],0.316
same,composite z-score,[9],0.96
CO[C@]12C=C(Br)[C@@H](C[C@@H]1c1ccccc1)[C@@]1(CO1)C2=O,composite z-score,[1],-0.002
same,z-score,[2],-1.7 (inactive)
same,z-score,[3],-0.323 (inactive)
same,z-score,[4],2 (inactive)
same,composite z-score,[5],0.4
same,composite z-score,[6],-0.0221
same,composite z-score,[7],0.271
same,composite z-score,[8],0.309
same,composite z-score,[9],0.522
CO[C@H]1COC(=O)[C@@H](OCc2ccccc2)C=C[C@H](C)[C@@H](OC)COC(=O)[C@H](OCc2ccccc2)C=C[C@@H]1C,composite z-score,[1],-0.115
same,z-score,[2],-2.26 (inactive)
same,z-score,[3],1.16 (inactive)
same,z-score,[4],-0.672 (inactive)
same,composite z-score,[5],-0.0864
same,composite z-score,[6],-0.0695
same,composite z-score,[7],0.593
same,composite z-score,[8],0.128
same,composite z-score,[9],0.537
O=[N+]([O-])c1ccc(C[n+]2ccc3ccc(O)cc3c2)o1,composite z-score,[1],0.465
same,z-score,[2],-0.893 (inactive)
same,z-score,[3],-0.815 (inactive)
same,z-score,[4],-1.3 (inactive)
same,composite z-score,[5],1.29
same,composite z-score,[6],0.0857
same,composite z-score,[7],0.244
same,composite z-score,[8],1.07
same,composite z-score,[9],0.841
C=CCC(OC(C)=O)[C@@H]1[C@@H](N(Cc2ccc(-c3ccccc3)cc2)C(=O)c2ccc(C)cc2)c2cc(OCCCO)ccc2N1C(=O)c1ccc(-c2ccccc2)cc1 (some centres undefined),composite z-score,[1],0.504
same,z-score,[2],-1.62 (inactive)
same,z-score,[3],1.73 (inactive)
same,z-score,[4],-0.782 (inactive)
same,composite z-score,[5],0.0598
same,composite z-score,[6],0.0884
same,composite z-score,[7],-0.0824
same,composite z-score,[8],0.119
same,composite z-score,[9],0.0223
COc1ccc(-c2ccccc2[C@@H]2N[C@H](C(=O)O)CC[C@H]2C)cc1,composite z-score,[1],-0.053
same,z-score,[2],-1.45 (inactive)
same,z-score,[3],1.01 (inactive)
same,z-score,[4],-0.902 (inactive)
same,composite z-score,[5],0.376
same,composite z-score,[6],-0.109
same,composite z-score,[7],0.69
same,composite z-score,[8],0.272
same,composite z-score,[9],0.289
COc1ccc([Si](C)(C)[C@H]2[C@H](CC(=O)N3Cc4ccccc4C[C@H]3CO)O[C@@]3(C(=O)N(Cc4cccc(N5CCOC5=O)c4)c4ccccc43)[C@@H]2C)cc1,composite z-score,[1],0.341
same,z-score,[2],-3.32 (inactive)
same,z-score,[3],5.51 (inactive)
same,z-score,[4],-1.25 (inactive)
same,composite z-score,[5],0.0303
same,composite z-score,[6],0.0086
same,composite z-score,[7],0.287
same,composite z-score,[8],0.383
same,composite z-score,[9],1.37
